# Screening data deposited in PubChem BioAssay by National Center for Advancing Translational Sciences (NCATS).
# D2 PAM-1 – D2 dopamine receptor (human) potentiation. hit rate 0.34% among 340,000. P14416. HEK293 T-REx D2, calcium flux, EC20 dopamine potentiation. potentiation, % at 10 µM;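 active = potentiation over 3 SD above the plate norm, cut at about 30% in these data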; note: 0% is about no effect
# Target sequence (P14416 whole entry, looked up): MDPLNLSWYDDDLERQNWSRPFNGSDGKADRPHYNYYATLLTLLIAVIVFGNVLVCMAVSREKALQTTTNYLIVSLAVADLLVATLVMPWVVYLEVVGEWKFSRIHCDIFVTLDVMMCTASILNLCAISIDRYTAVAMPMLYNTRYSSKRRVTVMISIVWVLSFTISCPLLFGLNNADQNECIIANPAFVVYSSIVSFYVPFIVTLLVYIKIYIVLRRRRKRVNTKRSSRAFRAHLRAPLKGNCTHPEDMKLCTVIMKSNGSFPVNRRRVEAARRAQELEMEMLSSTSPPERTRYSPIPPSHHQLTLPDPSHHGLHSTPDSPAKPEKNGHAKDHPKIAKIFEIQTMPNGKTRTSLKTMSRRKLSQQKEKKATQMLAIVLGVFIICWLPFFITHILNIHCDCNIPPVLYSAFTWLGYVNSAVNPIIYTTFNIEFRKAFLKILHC
#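 Potentiation of an EC20 dopamine calcium response measured kinetically over 180 s, after a preceding 180 s compound-only read flagging agonists. Cells: inducible Hek293 Trex D2 line, 4000/well, cultured overnight at 30 C before dye loading.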
# D2 ag-1 – D2 dopamine receptor (human) agonism | P14416 | HEK293 T-REx D2 cells, calcium flux agonist mode | activation, % at 2 µM | hit rate 0.53% among 340,000;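 active = activation over 3 SD above normal in the single-dose calcium agonist read, cut at about 30% in these data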; note: 0% is about no effect
#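 Tetracycline-induced HEK293 T-REx cells with force-coupled D2 receptor, plated overnight at 30 C, loaded with no-wash calcium dye. After a 10 s baseline, compound was pin-added and calcium flux read kinetically for 180 s; calcium rises flagged agonists.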
# D2 antagonist – antagonizes the human D2 dopamine receptor; inhibition, % at 10 µM; P14416; hit rate 2% among 340,000; HEK293 TREx D2 cells, calcium flux, dopamine EC80; in the data active = inhibition above about 30%; inactive = below that, where a call was filed; note: 0% is about no effect
#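 Dopamine at EC80 is the agonist stimulus; test compounds precede it by 180 s. Calcium flux read kinetically in a force-coupled, inducible HEK293 T-REx D2 cell line.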
# D2 PAM-2 – human D2 receptor positive allosteric modulation | P14416 | DiscoveRx D2 beta-arrestin cells, luminescence, 90 min; 100% = 57 uM dopamine signal | potentiation, % (concentration not given with the values) | hit rate 0.23% among 360,000 | AID 624464; in the data active = potentiation above about 50%
#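 D2 cells co-treated with compound plus 50 nM dopamine (EC20) for 90 min at 37 deg C to detect potentiation. Beta-arrestin recruitment was read as enzyme-fragment luminescence after 1 h at ambient temperature. Full response was set by 57 uM dopamine.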
# D2 ag-2 – human D2 receptor agonism in beta-arrestin assay; DiscoveRx PathHunter D2 beta-arrestin, luminescence, 90 min; 100% = 57 uM dopamine signal; activation, % (test concentration not listed); hit rate 0.084% among 360,000; AID 624465; in the data active = activation above about 40%
#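 DiscoveRx PathHunter D2 beta-arrestin cells (2,100/well) attached overnight, then compound-stimulated 90 min at 37 C in HBSS/10 mM HEPES/0.1% Tween-20 buffer; beta-galactosidase complementation read by luminescence after 1 h at ambient temperature. Dopamine 57 uM final (EC100) as control.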
# Numbers without * were called inactive; ? = inconclusive; · = no result shown. Rows were chosen to be rich in hits. Some 2.4% of all compounds tested hit in one or more screens of this group.
SMILES,D2 PAM-1,D2 ag-1,D2 antagonist,D2 PAM-2,D2 ag-2
Cn1c(=O)c2sccc2n2c(CCC(=O)N3CCN(c4ccc(F)cc4)CC3)nnc12,6,·,·,·,·
COc1cccc2c1cc1c(=O)n(CC(=O)N3CCCCC3)nc(C)n12,1,5,·,·,·
CC1(C)CC(=O)c2sc(NS(=O)(=O)c3ccc([N+](=O)[O-])cc3)nc2C1,-5,0,4,54*,-1
C=C1CCN([C@@H](C)C(=O)OCc2cccc(C)c2)S(=O)(=O)c2ccccc21,12,1,31*,1,4
Cn1c(-c2ccc(Br)cc2)cnc1NCc1cccnc1,14,0,43*,-29,-5
C[C@H]1CNC(=O)c2c(C(=O)NC3CCN(C(=O)OC(C)(C)C)CC3)ncn21,·,·,·,-2,-4
O=c1oc2ccccc2n1CCn1c2ccccc2c2nc3ccccc3nc21,76*,1,4,-8,-3
CCC(C(=O)OCc1cc(=O)n2nc(CCOC)sc2n1)c1ccccc1 (configuration not stated),-1,0,·,·,·
CC1CCCC(NC(=O)c2cn(C)c3ccc(S(=O)(=O)N4CCCC4)cc3c2=O)C1C (configuration not stated),2,0,31*,·,·
CCCn1c(SCc2nc(-c3ccc(OC)c(OC)c3)no2)nnc1-c1ccccc1,10,3,·,·,·
Cc1ccccc1C(=O)NCCCNC(=O)c1ccccn1,31*,-2,2,0,-1
COc1cc(OC)cc(C(=O)N/N=C/c2ccc(OC)c(COc3ccc(F)cc3)c2)c1,-14,1,34*,-3,4
CN1CCC(Oc2ccccc2Sc2ccccc2)CC1,-17,1,32*,-45,-3
CCOc1ccc(CNCCCSc2nnnn2C)cc1OC,-9,0,·,·,·
O=C(Nc1ccccc1)c1nc[nH]c1C(=O)NCCNC(=O)c1[nH]cnc1C(=O)Nc1ccccc1,·,·,·,61*,?
Cc1ccc(N(C(=O)c2sc(C)nc2C)C(C(=O)NCc2ccco2)c2ccccc2)cc1 (configuration not stated),9,0,44*,-20,-2
CCC1(c2ccc(Cl)cc2)NC(=O)N(CC(=O)NCc2ccc(F)cc2)C1=O (configuration not stated),3,0,-15,-5,2
O=C(N/N=C/c1ccc(OC(F)F)cc1)C1=COCCO1,-8,2,-24,-8,-3
COc1ccc(/C=N/NC(=O)c2nnn(-c3nonc3N)c2-c2cccs2)cc1OC,4,0,2,5,5
O=C(O)C1=C[C@@H](c2ccc3c(c2)OCO3)C[C@@H](OCc2ccc(CO)cc2)O1,12,0,-8,-36,1
CCCNc1nc2c(c(=O)[nH]c(=O)n2C)n1CCC(C)C,16,-1,-2,3,-4
Cc1ccc(OCC(=O)Nc2ccc3c(c2)nc(CCNC(=O)c2ccco2)n3C)cc1,1,-1,·,·,·
CCOC(=O)c1c(C)oc2ncnc(Nc3ccc(OC)c(OC)c3)c12,10,0,·,·,·
CC1=CCC(C(=O)O)C(C(=O)NC2CCCCC2)C1 (configuration not stated),20,2,45*,-4,1
Cn1c(CCC(N)=O)nnc1SCC(=O)Nc1ccccc1C(=O)NC1CC1,-7,1,31*,-6,4
SMILES,D2 PAM-1,D2 ag-1,D2 antagonist,D2 PAM-2,D2 ag-2
Cc1ccc(NC(=O)CCN2C(=O)c3ccccc3C2=O)c(C)c1,·,·,·,-9,-2
Cc1cc(=O)oc2cc(OCC(=O)Nc3c(C(C)C)cccc3C(C)C)ccc12,0,-2,·,·,·
O=C1C=C(c2cc3ccccc3s2)C[C@@H](c2ccc(Cl)cc2)C1,·,·,·,-4,-4
CC(=O)Nc1ccc(N=Cc2c(O)c3ccccc3oc2=O)cc1,·,·,·,-8,-5
CC(C)(C)C1CCc2c(sc(NC(=O)c3noc4c3CCCC4)c2C#N)C1 (configuration not stated),-2,0,·,·,·
O=C(COc1ccccc1)NC1CC(=O)N(c2ccc3c(c2)OCCO3)C1 (configuration not stated),-7,0,·,·,·
CCCOc1cc(C)c(Cl)cc1S(=O)(=O)N(CC)CC,3,-1,7,-22,-5
Cc1cc(NC(=O)Cn2ccsc2=N)c([N+](=O)[O-])cc1C,-19,0,22,7,-7
C[C@@H]1CN([C@@H](C)CO)C(=O)CCCn2cc(nn2)CO[C@H]1CN(C)S(=O)(=O)c1ccc2c(c1)OCCCO2,·,·,·,·,-3
Cc1ccc(-n2ncc3c(Nc4ccc5c(c4)OCCO5)ncnc32)cc1C,-3,0,·,·,·
COc1ccc(S(=O)(=O)NCC2CCC(C(=O)NCCCN3CCCC3=O)CC2)cc1 (configuration not stated),15,0,32*,-7,-4
O=C(c1ccco1)N1CCN(C(=O)C2CCN(S(=O)(=O)c3cnc[nH]3)CC2)CC1,13,1,52*,-19,-2
CN(C)c1ccc(/C=C/C(=O)c2cccc(Br)c2)cc1,-3,113*,2,-6,2
CCN(CC)CCN1C(=O)C(=O)/C(=C(/O)c2ccc(Cl)cc2)C1c1ccncc1 (configuration not stated),2,0,40*,-6,2
COc1ccc(CNC(=O)/C(C)=C\C(=O)O)cc1,1,0,36*,-8,1
CCc1cccc(OCC(=O)Nc2ccc(C)c(S(=O)(=O)N3CCCCCC3)c2)c1,1,1,31*,1,-1
CC(C)N(C(=O)CSc1nc2ccccc2n1Cc1ccccc1)C(C)C,36*,-1,-25,-17,-6
CCOC(=O)c1ccc(N2C(=O)Cc3ccccc3C2=O)cc1,5,1,-8,1,-3
Cc1ccc(-n2c(CCC(=O)O)ccc2-c2cccs2)cc1Cl,0,-2,·,·,·
O=C(CCCCCn1c(=S)[nH]c2ccc(N3CCOCC3)cc2c1=O)NCc1cccc(Cl)c1,39*,-1,0,-3,8
O=C(C[n+]1ccccc1)N/N=C/c1cc(Br)ccc1F,-19,0,-7,-33,-5
COc1ccccc1CCNC(=O)C(=O)NCC1OCCCN1S(=O)(=O)c1cc(C)ccc1C (configuration not stated),-1,-1,34*,-11,-2
COc1ccccc1N(C)S(=O)(=O)c1ccc(C(=O)NCC2CCCCC2)cc1,-28,0,80*,-3,2
Cc1cccc(N(CC(=O)N2CCCC2)S(=O)(=O)c2ccccc2)c1,·,·,·,2,-1
